We go through 40 compounds from PubChem BioAssay (NCATS).

Records with an inconclusive call do not appear. Values without a mark were called inactive. The source made the active and inactive calls. Calls follow the shape of the dose curve; as a rule, active = well fitted cell-killing curve with a large enough effect; inconclusive = small, poorly fitted or top-dose-only effect; inactive = flat fitted curve, though single readings scatter.
Potency is read from the fitted curve at half-maximal effect.

The assay can be described thus: qHTS of pediatric cancer cell lines to identify multiple opportunities for drug repurposing: Primary screen for BT-37 cells (AID 1347094). Conditions: BT-37 viability, CellTiter-Glo luminescence, 48 h; series mostly up to 57.3 µM; activity change, negative = cytotoxic: at the top concentration. An excerpt:
Drug repurposing or repositioning has been offered as a strategy for drug development in oncology programs. This approach has special potential for childhood cancers and other rare or orphan diseases, where the expected return on new drug development has been a disincentive to pharmaceuticals. […] In this project we exploit the poly-pharmacology of drugs to discover new indications via phenotypic screening of a panel of 19 well-characterized cell lines derived from solid tumors seen in children and adolescents. The goal is to identify approved drugs with previously unrecognized anticancer properties that has the potential to reveal new mechanisms and biological processes involved in carcinogenesis or drug resistance. We employed a titration-based paradigm (quantitative high-throughput screening or qHTS), where all compounds were tested at multiple concentrations for their effect on cell viability. Concentration-response curves (CRCs) were derived directly from the primary screen, and both potency and efficacy values were used to identify compounds with robust bioactivity profiles. We screened the NIH Chemical Genomics Center (NCGC) Pharmaceutical Collection (NPC) and Mechanism Interrogation Plate (MIPE) small molecule collections of approved and investigational compounds against these cell lines; and measured metabolically active cells after 48 hours of compound treatment as a proxy for cell viability. […] Assay Submitter: Nathalia J. Martinez, National Center for Advancing Translational Sciences, National Institutes of Health, Rockville, MD, USA; email: natalia.martinez@nih.gov Shen, M et al. Quantitative high-throughput phenotypic screening of pediatric cancer cell lines identifies multiple opportunities for drug repurposing. Oncotarget 2017 Dec 19;9(4):4758-4772. PMID 29435139.
The cells were obtained from University of North Carolina (UNC), Pediatric Preclinical Testing Program (PPT), and Coriell Institute (CI). qHTS cell viability assay: Cells were assayed in growth media at a density of 500-1,000 cells/well. Five microliters of cells were dispensed into 1,536-well, white, solid-bottom, TC-treated plates (Greiner Bio One) using a multidrop dispenser and incubated at 37 degrees C, 5% CO2, under a humidified atmosphere for 5 hours. Twenty-three nanoliters of compounds and controls (neutral control DMSO or positive control bortezomib at final concentration of 2.3 µM) were subsequently transferred by Kalypsys pintool. For primary screens, the MIPE collection was tested at 11-point dilutions (final concentrations range from 0.78 nM to 46 µM) and the NPC collection at 8-point dilutions (final concentrations range from 0.59 nM to 46 µM). Compounds tested in follow-up screens were assayed at 11-point dilutions. Cells were incubated for 48 hours, followed by addition of 3 µL of CellTiter-Glo (Promega). After a 15 min incubation at room temperature, samples were analyzed for luminescence intensity using a ViewLux High-throughput CCD imager equipped with clear filters.
Take `C[C@H]1C[C@@H]2[C@@H]([C@@H](O)C[C@@]3(C)[C@H]2CC[C@]3(O)C(=O)CO)[C@@]2(C)C=CC(=O)C=C12`: the “activity change, negative = cytotoxic” value was 12%.

In the case of `COc1cc2c(cc1-c1c(C)noc1C)ncc1[nH]c(=O)n([C@H](C)c3ccccn3)c12`, the Potency is 17.2 µM (active).

`COc1ccc(OC)c(-c2nnc3ccc(-c4ccc(OC)c(O[C@@H]5CCOC5)c4)nn23)c1`: the Potency was 27.3 µM (active).

`O=C(C=Cc1cccc(S(=O)(=O)Nc2ccccc2)c1)NO`: the Potency was 7.03 µM (active).

For the compound `Clc1cccc(-c2nnnn2Cc2cccnc2)c1Cl`, the “activity change, negative = cytotoxic” value was 2.69%.

Regarding `CNC(=O)c1ccc(N2C(=S)N(c3cnc(C#N)c(C(F)(F)F)c3)C(=O)C23CCC3)cc1F`, the Potency was 19.3 µM (active).

On to `CN(C)CC(C)(C)CNc1nn2c(-c3ccccc3)nnc2cc1C1CCC1`, for which the Potency was 0.863 µM (active).

With `COc1ccc(-n2nc(C(N)=O)c3c2C(=O)N(c2ccc(N4CCCCC4=O)cc2)CC3)cc1`, the Potency was 12.2 µM (active).

As to `CC(C)Nc1cc(C(F)(F)F)cc2nc(NC(=O)c3cccnc3)nn12`, the “activity change, negative = cytotoxic” value was -1.24%.

Turning to `Cc1nc(Nc2n[nH]c3c2CN(C(=O)N[C@H](CN(C)C)c2ccccc2)C3(C)C)c2sccc2n1`, the Potency was 0.611 µM (active).

Regarding `CC[C@@]1(O)C(=O)OCc2c1cc1n(c2=O)Cc2cc3cc(O)ccc3nc2-1`, the Potency is 0.0217 µM (active).

For the compound `C[C@]1(CO)CN(c2cc(C(=O)Nc3ccc4c(c3)-c3c(c(C(N)=O)nn3-c3ccc(F)cc3)CC4)c(Cl)cn2)C[C@@]1(C)CO`, the Potency is 5.44 µM (active).

In the case of `O=C(O)CO.[NH2-].[NH2-].[Pt+2]`, the “activity change, negative = cytotoxic” value was 19.2%.

On to `COc1c(N2C[C@@H]3CCCN[C@H]3C2)c(F)cc2c(=O)c(C(=O)O)cn(C3CC3)c12`, for which the “activity change, negative = cytotoxic” value was 8.4%.

With `CC1(C)CCC(c2ccc(Cl)cc2)=C(CN2CCN(c3ccc(C(=O)NS(=O)(=O)c4ccc(N[C@H](CCN5CCOCC5)CSc5ccccc5)c(S(=O)(=O)C(F)(F)F)c4)cc3)CC2)C1`, the Potency is 13.7 µM (active).

For `COc1cccc2nc(-c3cccs3)nc(NN3C(=O)C=C(C)C3=O)c12`, the Potency was 0.863 µM (active).

As for `COc1cc(=C2C=c3ccccc3=N2)[nH]c1=Cc1[nH]c(C)cc1C`, the Potency was 7.69 µM (active).

For `C=CC(=O)Nc1cc2c(Nc3ccc(F)c(Cl)c3)ncnc2cc1C#CC(C)(C)N1CCN(C)CC1`, the Potency was 3.85 µM (active).

`O=C(NCCS(=O)(=O)c1ccc(C(F)(F)F)cn1)c1ccc(Cl)cc1`: the “activity change, negative = cytotoxic” value is -5.91%.

Turning to `COC(=O)c1ccc2c(C(=Nc3ccc(N(C)C(=O)CN4CCN(C)CC4)cc3)c3ccccc3)c(O)[nH]c2c1`, the Potency was 3.85 µM (active).

For `C1Cc2[nH]nc(-c3nn[nH]n3)c2C1`, the “activity change, negative = cytotoxic” value is 14.7%.

In the case of `CNC(=O)c1ccccc1Nc1nc(Nc2ccc(N3CCOCC3)cc2OC)ncc1Cl`, the Potency is 7.69 µM (active).

Regarding `Nc1ccccc1NC(=O)c1ccc(CNc2nccc(-c3cccnc3)n2)cc1`, the Potency is 3.06 µM (active).

With `COc1cc(C(=O)N2CCC(N3CCN(C)CC3)CC2)ccc1Nc1ncc2c(n1)N(C)c1ccccc1C(=O)N2C`, the Potency was 15.3 µM (active).

In the case of `Cc1ccc(S(=O)(=O)Nc2cc(Cl)ccc2C(=O)Nc2nc(-c3ccccc3)cs2)cc1`, the Potency was 17.2 µM (active).

In the case of `Cc1cc(C(=O)N2CCN(c3cccc(Cl)c3)CC2)n(-c2ccccc2)n1`, the Potency is 6.11 µM (active).

Turning to `O=C(C=Cc1c(C(=O)O)[nH]c2cc(Cl)cc(Cl)c12)Nc1ccccc1`, the “activity change, negative = cytotoxic” value was 4.02%.

With `Cn1c2ccccc2c2c3c(c4c5ccccc5n(CCC#N)c4c21)CNC3=O`, the Potency is 7.69 µM (active).

For `CN1CCC(CNc2ccc3ncc(-c4cccc(OC(F)(F)F)c4)n3n2)CC1`, the Potency was 21.7 µM (active).

For the compound `C=CC(=O)Nc1cccc(Oc2nc(Nc3ccc(N4CCN(C)CC4)cc3OC)ncc2Cl)c1`, the Potency is 27.3 µM (active).

Turning to `CC=C1NC(=O)[C@H]2CSSCCC=C[C@H](CC(=O)N[C@H](C(C)C)C(=O)N2)OC(=O)[C@H](C(C)C)NC1=O`, the Potency is 0.0109 µM (active).

With `O=C(O)[C@H](Cc1c[nH]c2ccccc12)N1C(=O)c2ccccc2C1=O`, the “activity change, negative = cytotoxic” value is -3.51% [at 116 µM].

For `CC(=O)OCCN1C(=O)c2c(C)nc3ccc(S(=O)(=O)N4CCOCC4)cc3c2C1=O`, the Potency is 5.44 µM (active).

Consider `CN1CCN(c2cc(C(=O)Nc3ccc4c(c3)-c3c(c(C(N)=O)nn3-c3ccc(F)cc3)CC4)c(Cl)cn2)CC1`, for which the Potency is 24.3 µM (active).

For `C[C@@H](Oc1cc(-n2cnc3ccc(CN4CCN(C)CC4)cc32)sc1C(N)=O)c1ccccc1C(F)(F)F`, the Potency is 0.153 µM (active).

Consider `COC(=O)Nc1ccc(-c2nc(N3CCOCC3)c3cnn(C4CCN(Cc5cccnc5)CC4)c3n2)cc1`, for which the Potency was 0.544 µM (active).

For `CC(C)C[C@H](NC(=O)CNC(=O)c1cc(Cl)ccc1Cl)B(O)O`, the Potency was 0.485 µM (active).

`CC(C)(O)c1cc2nc(-c3cnc(N)nc3)nc(N3CCOCC3)c2s1`: the Potency is 0.769 µM (active).

`CC[C@@H]1C(=O)N(C)c2cnc(Nc3ccc(C(=O)NC4CCC(N5CCN(CC6CC6)CC5)CC4)cc3OC)nc2N1C(C)C` (stereo not given in full): the Potency is 2.43 µM (active).

For `CCS(=O)(=O)c1cccc(-c2cc(C(=O)NC3CCN(C)CC3)c(C)c3[nH]c4ncc(C)cc4c23)c1`, the Potency is 3.06 µM (active).
